This passage reports activity change, negative = inhibition results from PubChem BioAssay AID1259415 (National Center for Advancing Translational Sciences (NCATS), 2018).

Each structure is given as a SMILES string. Out of some 410,000 compounds screened, about 18,000 (4.4%) were called active. Inconclusive results (about 7%) are left out. The full list was thinned out, with actives kept by preference. A number with no mark means an inactive call. Rule as the data show it: active = activity change below about -60%; inconclusive = no clear call, values can overlap the other calls; inactive = above about -39%.
% is scaled to controls: 0 for no effect and ±100 for the full control effect.

This experiment in a line: qHTS Assay for inhibitors of the human cytomegalovirus (HCMV). Particulars: HFF cells, HCMV-luciferase reporter, 72 h; at 57.5 µM; stronger effect = lower value. In a few lines:
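Luciferase read-out from HCMV-luciferase-infected HFFs (MOI 1 PFU/cell) 72 h post infection at 37C; compounds added after 16 h cell attachment; activity normalized between buffer-only basal and Salinomycin (10uM) inhibitor controls.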
For `COc1ccccc1N1CCN(CC(=O)Nc2ccnn2C2CCCC2)CC1`, the activity change, negative = inhibition was -12%.

For the molecule `CCN(CCCNC(=O)Cn1ncc2c([nH]c3ccccc32)c1=O)c1cccc(C)c1`, the activity change, negative = inhibition is 19.5%.

For the molecule `C=CCSC1=C(C#N)C(c2cc(Br)c(O)c(OC)c2)CC(=O)N1` (configuration not stated), the activity change, negative = inhibition is -10.5%.

As for `O=C(CSc1nnc(-c2cccs2)n1Cc1ccccc1)N1CCc2ccccc2C1`, the activity change, negative = inhibition is -10.6%.

As to `O=C1NC(Cc2ccccc2)c2nc3ccc(Br)cc3c(=O)n2-c2cc3ccccc3cc21` (configuration not stated), the activity change, negative = inhibition is 17%.

As to `Cn1c(=O)n(C)c2cc(C(=O)Nc3ccc4c(c3)OCO4)ccc21`, the activity change, negative = inhibition is -96.3% (active).

Regarding `CC(C)=CCCC(C)CN1CCC(n2nccc2NC(=O)c2ccccc2)CC1` (configuration not stated), the activity change, negative = inhibition was -18.5%.

As to `O=c1c2ccccc2n(Cc2cccc(Cl)c2)c(=O)n1Cc1ccccc1`, the activity change, negative = inhibition was -14.5%.

As for `Cc1ccccc1NC(=O)Cn1c(=O)n(CCc2ccccc2)c(=O)c2ccccc21`, the activity change, negative = inhibition is 24.5%.

`CCCCc1nn2c(=O)cc(COC(=O)c3ccccc3NC(=O)C(C)(C)C)nc2s1`: the activity change, negative = inhibition was -7.43%.

As for `Cc1ccc(S(=O)(=O)N(CC(=O)NCc2ccco2)c2ccccc2C)cc1`, the activity change, negative = inhibition was -14.7%.

For the molecule `O=C(NNS(=O)(=O)c1ccccc1)c1cnn(-c2ccc(Cl)cc2)c1C(F)(F)F`, the activity change, negative = inhibition is 2.04%.

`CCOc1ccc(C(CCc2ccccc2)NC(=O)c2ccc(OC)c(OC)c2)cc1OCC` (configuration not stated): the activity change, negative = inhibition was 37%.

As for `O=C(c1cc(C(=O)N2CCN(c3ccc(F)cc3)CC2)cc([N+](=O)[O-])c1)N1CCN(c2ccc(F)cc2)CC1`, the activity change, negative = inhibition was -66.2% (active).

Regarding `COc1ccc(C(=O)COC(=O)C(O)c2ccccc2)c(OC)c1` (configuration not stated), the activity change, negative = inhibition is -26%.

In the case of `CCCc1nc2scc(-c3ccc(C)cc3)c2c(=O)n1N`, the activity change, negative = inhibition was -13.5%.

As for `CCOc1cccc2c1N[C@@H](c1ccc(C(=O)O)cc1)[C@H]1CC=C[C@@H]21`, the activity change, negative = inhibition is -5.85%.

Consider `CCOc1ccccc1CNC(=O)Nc1cn(CC(C)C)c(=O)c2ccccc12`, for which the activity change, negative = inhibition is -2.27%.

Regarding `CC(Sc1nnc(C2CC2)n1C1CC1)C(=O)Nc1ccc(C(N)=O)cc1` (configuration not stated), the activity change, negative = inhibition is 36.3%.

On to `Cc1cc(C)c(NC(=O)CN2C(=O)c3cccnc3Oc3ccc(Cl)cc32)c(C)c1`, for which the activity change, negative = inhibition is 0%.

For `COc1ccc(-n2nnc(-c3nsc(NC(=O)c4ccc(C)c(C)c4)n3)c2C)cc1Cl`, the activity change, negative = inhibition was -9.03%.

Regarding `COc1cccc2c1cc1c(=O)n(CC(=O)N3CCN(c4cccc(Cl)c4)CC3)nc(C)n12`, the activity change, negative = inhibition was 50.4%.

As to `O=C(c1cccnc1)N1CCN(S(=O)(=O)c2cccs2)CC1`, the activity change, negative = inhibition is 7.09%.

`CC(C)CC(NS(=O)(=O)c1ccc2c(c1)oc(=O)n2C)C(=O)NCc1ccccc1Cl` (configuration not stated): the activity change, negative = inhibition is -14.5%.

Consider `CC1CCN(C(=O)c2ccc3c(c2)NC(=O)CN3)CC1`, for which the activity change, negative = inhibition was -12.7%.

On to `O=C(CCc1nc(CN2CCN(S(=O)(=O)c3ccc(F)cc3)CC2)no1)N1CCCCC1`, for which the activity change, negative = inhibition was -35.8%.

Consider `Cc1ccc(N2CCN(c3ccc([N+](=O)[O-])cn3)CC2)c(C)c1`, for which the activity change, negative = inhibition is -6%.

Turning to `CN(c1ccc2nc3ccccc3c(=O)n2n1)C1CCCCC1`, the activity change, negative = inhibition was -90% (active).

`O=C(CSc1oc(-c2ccccc2)nc1S(=O)(=O)c1ccc(Br)cc1)NC1CCCCC1`: the activity change, negative = inhibition was 14%.

In the case of `CCOc1ccc(NC(=O)c2cn(C3CCCCC3)c(=O)c3c2c2ccccc2n3C)cc1`, the activity change, negative = inhibition is -4.97%.

For the molecule `COc1ccc(CC(=O)N2CC3ON=C(c4c(F)cccc4Cl)C3C2)cc1OC` (configuration not stated), the activity change, negative = inhibition is -61.7% (active).

As for `COC(=O)c1ccc(-c2nc3cc(NC(C)=O)ccc3o2)cc1`, the activity change, negative = inhibition is 13.5%.

For the molecule `CSc1nc(N(C)NC(=O)c2cccc(C)c2)c2ccccc2n1`, the activity change, negative = inhibition was -87.3% (active).

For the molecule `S=C(NCC1COc2ccccc2O1)Nc1ccc(Br)cc1` (configuration not stated), the activity change, negative = inhibition is -67.8% (active).

As for `CCCCCCCCCCCCC(NC(C)=O)(C(=O)OCC)C(=O)OCC`, the activity change, negative = inhibition was 12.4%.

On to `O=c1c2ccccc2nc(/C=C/c2ccc(F)cc2)n1-c1ccccc1O`, for which the activity change, negative = inhibition was -99.8% (active).

Consider `Cc1ccc(S(=O)(=O)N(C)C)cc1NC(=O)COC(=O)C1COc2ccccc2O1` (configuration not stated), for which the activity change, negative = inhibition was 19%.

With `CCN(c1ccc(Cl)cc1)S(=O)(=O)c1nnc(NC(=O)c2ccco2)s1`, the activity change, negative = inhibition was 39.9%.

Consider `Cn1cc(-c2ccccc2)cc(C#N)c1=O`, for which the activity change, negative = inhibition is -1.91%.

Turning to `CCOc1ccc(C2C(C(=O)Nc3ccc(Cl)cc3)=C(C)Nc3nc(C(F)(F)F)nn32)cc1` (configuration not stated), the activity change, negative = inhibition is -84.1% (active).

Turning to `O=C(CSc1nnc(-c2ccccc2F)o1)Nc1cccc(C(F)(F)F)c1`, the activity change, negative = inhibition is 98.3%.

As to `COc1ccc2c(Cl)c(-c3nnco3)sc2c1`, the activity change, negative = inhibition was -7.84%.

On to `COc1cc(OC)c(NC(=O)Cc2ccc(-n3c(C)nc4cccnc43)cc2)cc1Cl`, for which the activity change, negative = inhibition is 0%.

For the molecule `O=C(CSc1ncc(-c2ccccc2)[nH]1)Nc1ccc(F)cc1F`, the activity change, negative = inhibition is -18.3%.

On to `CCOC(=O)c1c(NC(=O)Cc2coc3ccc(CC)cc23)sc2c1CCC2`, for which the activity change, negative = inhibition was 1.55%.

For the molecule `Cc1cc(Br)ccc1NC(=O)Cn1cnc2sc(C)c(S(=O)(=O)N3CCN(C)CC3)c2c1=O`, the activity change, negative = inhibition is 0.161%.

Turning to `CCOc1cc(-c2nnc(SCC(=O)NC3CCCCC3)nc2-c2ccc(OC)c(OCC)c2)ccc1OC`, the activity change, negative = inhibition was 8.79%.

Regarding `Cc1ccc(CN(C(=O)c2ccccc2[N+](=O)[O-])c2ccccn2)cc1`, the activity change, negative = inhibition was 3.28%.

For the molecule `O=C(/C=C/c1ccccc1)N1CCN(Cc2cc(=O)n3nc(-c4ccccc4F)sc3n2)CC1`, the activity change, negative = inhibition was 34.4%.

Regarding `Cc1ccc(C(=O)Nc2c(C(=O)NC(C)(C)C)oc3ccccc23)cc1`, the activity change, negative = inhibition is -18.8%.

For `CCCCOc1ccc(Cn2c(=O)oc3ccc(C)cc32)cc1OC`, the activity change, negative = inhibition was -4.31%.

Turning to `Cc1cccc(NC(=O)Nc2cccc(Oc3c(F)c(F)c(F)c(F)c3F)c2)c1`, the activity change, negative = inhibition was -76.5% (active).

On to `O=C(CSc1nn(-c2ccc(F)cc2)c(=S)s1)NC1CCS(=O)(=O)C1` (configuration not stated), for which the activity change, negative = inhibition was -34.3%.

`CC1CCCN(C(=O)Cn2c(=O)oc3ccccc32)C1` (configuration not stated): the activity change, negative = inhibition is 12.6%.

`O=C(NCc1ccncc1)c1cccc(NS(=O)(=O)c2ccc(F)c(F)c2)c1`: the activity change, negative = inhibition is -101% (active).

Take `O=C(/C=C/Sc1ncn[nH]1)c1ccc(Cl)cc1`: the activity change, negative = inhibition is -76.4% (active).

As to `COc1ccc(N2CCN(C(=O)C3CCCN(C(=O)c4cc5sccc5n4C)C3)CC2)cc1` (configuration not stated), the activity change, negative = inhibition was -14.9%.

Consider `O=C(Nc1ccc2nc(SCCOc3ccccc3Cl)sc2c1)c1ccco1`, for which the activity change, negative = inhibition is -70% (active).

As to `CCOc1ccc(Nc2nc(Cc3nnc(SCC(=O)c4ccc(C)cc4)o3)cs2)cc1`, the activity change, negative = inhibition was -18.3%.

Regarding `CCn1c(C(=O)Nc2cc(Cl)ccc2C)cc2sc(Cl)cc21`, the activity change, negative = inhibition is -25.2%.

As for `C/C(=N\NC(=O)CNc1cccc2ccccc12)c1ccc(Br)s1`, the activity change, negative = inhibition was 21.2%.

In the case of `Cc1ccc(C)c(C(O)c2ncc(-c3cccc4ccccc34)[nH]2)c1` (configuration not stated), the activity change, negative = inhibition was 4.52%.

Consider `Cc1ccc(Cl)cc1NC(=O)CSc1nc2ccccc2nc1Cc1ccccc1`, for which the activity change, negative = inhibition was 36.7%.

Turning to `CC1CCCCN1CC(=O)N1CCCc2c1c(=O)oc1ccc(OCc3ccccc3)cc21` (configuration not stated), the activity change, negative = inhibition is -2.34%.

Take `CCOc1ccccc1C(=O)NC1(C(F)(F)F)NC(=O)N(CCc2ccc(OC)c(OC)c2)C1=O` (configuration not stated): the activity change, negative = inhibition was -4.49%.

As to `CCOC(=O)Cn1c(=O)n(C2CCCCC2)c2nc(-c3cccc(OC)c3)nc(C(N)=O)c21`, the activity change, negative = inhibition is 18.1%.

With `COc1ccc(-n2c(SCC(=O)Nc3ccc(Cl)c(C)c3)nc3n[nH]c(C)c3c2=N)cc1`, the activity change, negative = inhibition is 0%.

As for `COCCN1C2=C(COC(C)(C)C2)C(=S)NC1c1ccccc1` (configuration not stated), the activity change, negative = inhibition was 5.54%.

On to `Cc1noc2ncnc(NCc3ccccc3Cl)c12`, for which the activity change, negative = inhibition was -26.2%.

Take `COc1ccc2c(c1)c(C(=O)N/N=C/c1cccs1)c(C)n2C`: the activity change, negative = inhibition is -14.7%.

Take `O=C(NC1CCCC1)c1csc(C(O)c2cccc(Cl)c2)n1` (configuration not stated): the activity change, negative = inhibition was -12.9%.

Regarding `COc1ccccc1C(=O)Nc1c(C(=O)N(C)Cc2ccccc2)sc2nc(C)c(Cl)c(C)c12`, the activity change, negative = inhibition is -19.6%.

Take `O=C(Nc1cccc(Cl)c1)c1csnn1`: the activity change, negative = inhibition was -2.8%.

Take `Cc1ccc(Nc2ccc3cc(S(=O)(=O)N4CCCCC4)ccc3n2)cc1F`: the activity change, negative = inhibition is -90.2% (active).

In the case of `O=C(COc1ccc(Cl)cc1)Nc1ccccc1OCc1cc(=O)n2ccccc2n1`, the activity change, negative = inhibition was 47.7%.

For the molecule `CCn1c(C(C)NC(=O)c2ccc(C)cc2)n[nH]c1=S` (configuration not stated), the activity change, negative = inhibition is 12.4%.

As to `COc1ccc(-c2nn3c(=O)cc(CN4CCN(C(=O)c5ccc(OC)c(OC)c5)CC4)nc3s2)cc1`, the activity change, negative = inhibition was -5.09%.

As to `CCc1nn(-c2cc(Oc3cccc4ccccc34)nc(-c3ccccc3)n2)c(N)c1C#N`, the activity change, negative = inhibition is -68% (active).

Consider `Cc1ccc(S(=O)(=O)N2C[C@H]3n4c(=O)ccc(=O)n4C[C@H](OC(=O)NC4CCCC4)[C@@]3(O)C2)cc1`, for which the activity change, negative = inhibition is -24.9%.

For `Cc1ccc(OCc2n[nH]c(=S)n2-c2ccccc2)cc1`, the activity change, negative = inhibition was -60.4% (active).

On to `O=C(NCc1cccnc1)c1ccc(CS(=O)(=O)c2ccc(Br)cc2)o1`, for which the activity change, negative = inhibition is -24.5%.

Take `COc1ccc(NC(=O)CSc2ncnc3[nH]ncc23)cc1`: the activity change, negative = inhibition is -2.36%.

With `O=C(NCCC1=CCCCC1)c1ccc2c(c1)N(Cc1ccccc1F)C(=O)c1ccccc1S2(=O)=O`, the activity change, negative = inhibition was 2.55%.

With `CCOc1ccc(CCNC(=O)COC(=O)CCS(=O)(=O)c2ccc(C)cc2)cc1OCC`, the activity change, negative = inhibition is 55.9%.

As for `Clc1cccc(-n2ncc3c(NCCc4ccccc4)ncnc32)c1`, the activity change, negative = inhibition is 41.5%.

Consider `NNC(=O)c1cnn(-c2ccccc2)c1C(F)(F)F`, for which the activity change, negative = inhibition is 6.26%.

Consider `C#CCN(C[C@@H]1[C@@H](OC(=O)NC2CC2)[C@@H](OC(=O)NC2CC2)Cn2c(=O)ccc(=O)n21)S(=O)(=O)c1ccc(C)cc1`, for which the activity change, negative = inhibition is -96.3% (active).
